According to the supplement of paper PMC10849652:
About 8,800 targets were measured; listed, in parts, are those with a hit and a random draw of the rest. About 0.5% of all pairs of compound and target were hits. A number with no mark means an inactive call.

What was measured:
Assay in all cases: log2 fold change, soluble protein after heating vs DMSO (PISA); higher = thermal stabilisation; K562 lysate, 10 uM; active = over 0.2 and 3.5 SD of the protein, either way, in both replicates (recomputed)
erlotinib = compound: C#Cc1cccc(Nc2ncnc3cc(OCCOC)c(OCCOC)cc23)c1 [erlotinib]
How it was run: (§1)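 Values give the log-two fold change in thermal stability against solvent controls, from duplicates. Crude K562 extract at 1 mg/mL protein, made by dounce homogenisation in PBS pH 7.4 with 1 mM MgCl2, was treated with 10 μM compound for 30 min. After 3 min heating across 48°C-58°C, aliquots were pooled, adjusted to 0.5% NP-40 at 4°C and centrifuged at 21,000xg for 90 min. The supernatant was measured by TMTpro 16plex LC-MS/MS with channel sums equalised.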

[1] = compound: C/C(=N\NC(=O)C1=CC(=CC=C1)S(=O)(=O)N2CCOCC2)/C3=C(C=CC(=C3)Cl)O
How it was run: as §1

[2] = compound: C1=CC(=CC=C1C2=NC3=C(N2)C=C(C=C3)C(=O)N)OC4=CC=C(C=C4)Cl
How it was run: as §1

[3] = compound: C1=CC2=C(C=CC(=C2)/C=C\3/C(=O)NC(=NCC4=CC=CS4)S3)N=C1
How it was run: as §1

[4] = compound: C1=CC2=NC=CN=C2C=C1/C=C/3\C(=O)NC(=O)S3
How it was run: as §1

[5] = compound: C1=CC=C(C=C1)C2=NC(=C(N2)C3=CC=NC=C3)C4=CC(=C(C=C4)Cl)O
How it was run: as §1

[6] = compound: C1=CC=C2C(=C1)C3=NNC4=CC=CC(=C43)C2=O
How it was run: as §1

[7] = compound: C1CCN(C1)C(=O)NC2=CC=CC(=C2)NC3=NC=C(C(=N3)NCCC4=CN=CN4)Br
How it was run: as §1

[8] = compound: C1CN(CCC1(CC2=CC=C(C=C2)Cl)N)C3=NC=NC4=C3C=CN4
How it was run: as §1

IRAK-1-4 Inhibitor I = compound: C1COCCN1CCN2C3=CC=CC=C3N=C2NC(=O)C4=CC(=CC=C4)[N+](=O)[O-] [IRAK-1-4 Inhibitor I]
How it was run: as §1

ibrutinib = compound: C=CC(=O)N1CCC[C@@H](n2nc(-c3ccc(Oc4ccccc4)cc3)c3c(N)ncnc32)C1 [ibrutinib]
How it was run: as §1

[9] = compound: CC(=O)c1cnc2ccc(-c3cc(Cl)c(O)c(Cl)c3)nc2c1N[C@H]1CC[C@H](CN(C)C)CC1
How it was run: as §1

ralimetinib = compound: CC(C)(C)Cn1c(N)nc2ccc(-c3[nH]c(C(C)(C)C)nc3-c3ccc(F)cc3)nc21 [ralimetinib]
How it was run: as §1

[10] = compound: CC(C)(O)CC(=O)NCCn1ccc2ncnc(Nc3ccc(Oc4cccc(C(F)(F)F)c4)c(Cl)c3)c21
How it was run: as §1

[11] = compound: CC(C)C1=C2N=C(C=C(N2N=C1)NCC3=CC=CC=C3)NCCCCCCN
How it was run: as §1

[12] = compound: CC1=C(C(CC(=O)N1)C2=CC=C(C=C2)C(F)(F)F)C(=O)NC3=C(C=C4C(=C3)C=NN4)F
How it was run: as §1

[13] = compound: CC1=C(C2=C(C=C1)C(=O)C3=CC=CC=C3N2CCCN)C
How it was run: as §1

[14] = compound: CC1=C(C=C(C=C1)NC(=O)C2=CC(=CC=C2)C(C)(C)C#N)NC3=CC4=C(C=C3)N=CN(C4=O)C
How it was run: as §1

[15] = compound: CC1=C(C=C(C=C1)NC(=O)C2=CC(=CC=C2)N(C)C)NC(=O)C3=CC=C(C=C3)O
How it was run: as §1

[16] = compound: CC1=CC=C(C=C1)SC2=C3C=C(SC3=CN=C2)C(=O)N
How it was run: as §1

UniProt O43399, sequence (O43399 whole entry, looked up): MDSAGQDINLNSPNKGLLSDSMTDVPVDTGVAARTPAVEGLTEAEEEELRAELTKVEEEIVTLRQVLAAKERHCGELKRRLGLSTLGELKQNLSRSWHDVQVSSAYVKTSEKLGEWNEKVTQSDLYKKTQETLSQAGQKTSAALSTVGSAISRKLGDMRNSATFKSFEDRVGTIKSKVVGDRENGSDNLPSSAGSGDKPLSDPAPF
UniProt Q24JP5, sequence (Q24JP5 whole entry, looked up): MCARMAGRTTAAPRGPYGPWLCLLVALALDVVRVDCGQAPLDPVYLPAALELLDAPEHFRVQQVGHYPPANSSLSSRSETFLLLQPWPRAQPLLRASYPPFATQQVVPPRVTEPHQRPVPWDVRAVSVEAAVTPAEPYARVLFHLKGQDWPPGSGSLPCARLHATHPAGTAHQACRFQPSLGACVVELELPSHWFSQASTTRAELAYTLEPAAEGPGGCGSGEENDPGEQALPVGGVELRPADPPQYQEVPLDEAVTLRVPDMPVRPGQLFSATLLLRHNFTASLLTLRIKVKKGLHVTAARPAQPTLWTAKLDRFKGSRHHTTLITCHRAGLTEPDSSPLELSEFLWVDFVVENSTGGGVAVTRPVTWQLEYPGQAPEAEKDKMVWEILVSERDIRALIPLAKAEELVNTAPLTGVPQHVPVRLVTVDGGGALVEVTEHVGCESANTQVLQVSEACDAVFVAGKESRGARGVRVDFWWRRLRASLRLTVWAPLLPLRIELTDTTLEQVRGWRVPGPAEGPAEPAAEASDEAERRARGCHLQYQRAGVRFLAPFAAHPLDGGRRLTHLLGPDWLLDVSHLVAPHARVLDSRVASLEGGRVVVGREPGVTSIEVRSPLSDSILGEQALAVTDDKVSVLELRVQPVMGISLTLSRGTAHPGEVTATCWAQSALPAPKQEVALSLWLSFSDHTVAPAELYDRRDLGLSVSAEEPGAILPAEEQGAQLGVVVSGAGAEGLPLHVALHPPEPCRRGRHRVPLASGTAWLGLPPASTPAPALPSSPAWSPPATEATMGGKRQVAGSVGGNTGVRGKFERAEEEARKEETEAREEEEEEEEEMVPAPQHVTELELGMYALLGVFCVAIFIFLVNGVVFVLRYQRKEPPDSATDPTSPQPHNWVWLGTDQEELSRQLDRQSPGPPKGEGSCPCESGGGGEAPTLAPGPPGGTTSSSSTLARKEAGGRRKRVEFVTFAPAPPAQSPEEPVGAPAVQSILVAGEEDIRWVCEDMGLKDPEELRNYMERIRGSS
UniProt Q96RT8, sequence (Q96RT8 whole entry, looked up): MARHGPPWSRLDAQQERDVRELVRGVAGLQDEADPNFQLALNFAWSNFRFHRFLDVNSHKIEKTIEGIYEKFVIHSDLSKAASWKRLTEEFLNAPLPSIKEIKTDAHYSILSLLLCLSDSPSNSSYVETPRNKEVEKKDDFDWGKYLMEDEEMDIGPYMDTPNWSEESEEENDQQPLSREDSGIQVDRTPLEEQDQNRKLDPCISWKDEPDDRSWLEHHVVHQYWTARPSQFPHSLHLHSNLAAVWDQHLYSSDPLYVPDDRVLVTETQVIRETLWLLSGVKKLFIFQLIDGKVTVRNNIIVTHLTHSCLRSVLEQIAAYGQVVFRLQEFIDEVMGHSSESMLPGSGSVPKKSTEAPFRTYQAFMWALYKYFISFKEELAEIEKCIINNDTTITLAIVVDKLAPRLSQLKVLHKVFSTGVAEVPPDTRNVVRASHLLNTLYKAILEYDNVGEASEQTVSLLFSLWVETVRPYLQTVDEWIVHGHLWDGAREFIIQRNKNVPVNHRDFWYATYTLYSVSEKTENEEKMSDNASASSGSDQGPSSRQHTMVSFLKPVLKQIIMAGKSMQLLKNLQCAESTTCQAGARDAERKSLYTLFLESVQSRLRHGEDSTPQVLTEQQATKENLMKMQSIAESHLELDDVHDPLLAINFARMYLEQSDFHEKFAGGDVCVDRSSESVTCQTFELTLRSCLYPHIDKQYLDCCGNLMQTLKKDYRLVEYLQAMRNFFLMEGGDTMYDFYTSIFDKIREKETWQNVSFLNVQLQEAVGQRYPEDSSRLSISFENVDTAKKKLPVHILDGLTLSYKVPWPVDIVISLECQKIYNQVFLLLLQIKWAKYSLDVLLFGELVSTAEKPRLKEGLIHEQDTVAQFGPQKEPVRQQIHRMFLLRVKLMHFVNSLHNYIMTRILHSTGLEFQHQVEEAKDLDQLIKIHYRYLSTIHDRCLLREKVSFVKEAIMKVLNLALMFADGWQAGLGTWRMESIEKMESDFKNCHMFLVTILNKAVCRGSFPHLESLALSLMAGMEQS
UniProt Q8IZ69, sequence (Q8IZ69 whole entry, looked up): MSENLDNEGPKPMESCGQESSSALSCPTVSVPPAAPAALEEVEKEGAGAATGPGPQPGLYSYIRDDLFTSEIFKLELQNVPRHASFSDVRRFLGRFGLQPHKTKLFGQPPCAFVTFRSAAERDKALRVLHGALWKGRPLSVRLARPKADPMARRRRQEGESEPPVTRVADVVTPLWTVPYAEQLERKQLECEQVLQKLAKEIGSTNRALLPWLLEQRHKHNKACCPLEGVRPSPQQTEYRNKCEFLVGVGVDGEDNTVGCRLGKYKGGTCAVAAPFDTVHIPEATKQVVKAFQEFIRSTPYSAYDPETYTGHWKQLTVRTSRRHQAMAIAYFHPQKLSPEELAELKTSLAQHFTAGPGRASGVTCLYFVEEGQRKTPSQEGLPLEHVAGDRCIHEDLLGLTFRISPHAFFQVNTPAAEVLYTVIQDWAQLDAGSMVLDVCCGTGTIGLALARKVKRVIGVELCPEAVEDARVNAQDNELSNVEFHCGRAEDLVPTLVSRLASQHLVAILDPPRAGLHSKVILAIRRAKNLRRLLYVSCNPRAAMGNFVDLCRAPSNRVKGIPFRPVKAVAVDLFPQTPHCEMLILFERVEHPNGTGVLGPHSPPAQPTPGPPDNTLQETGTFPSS
UniProt Q9BZL1, sequence (Q9BZL1 whole entry, looked up): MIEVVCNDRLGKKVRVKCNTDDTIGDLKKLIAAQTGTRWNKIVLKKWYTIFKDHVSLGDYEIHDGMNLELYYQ
UniProt Q0IIM8, sequence (Q0IIM8 whole entry, looked up): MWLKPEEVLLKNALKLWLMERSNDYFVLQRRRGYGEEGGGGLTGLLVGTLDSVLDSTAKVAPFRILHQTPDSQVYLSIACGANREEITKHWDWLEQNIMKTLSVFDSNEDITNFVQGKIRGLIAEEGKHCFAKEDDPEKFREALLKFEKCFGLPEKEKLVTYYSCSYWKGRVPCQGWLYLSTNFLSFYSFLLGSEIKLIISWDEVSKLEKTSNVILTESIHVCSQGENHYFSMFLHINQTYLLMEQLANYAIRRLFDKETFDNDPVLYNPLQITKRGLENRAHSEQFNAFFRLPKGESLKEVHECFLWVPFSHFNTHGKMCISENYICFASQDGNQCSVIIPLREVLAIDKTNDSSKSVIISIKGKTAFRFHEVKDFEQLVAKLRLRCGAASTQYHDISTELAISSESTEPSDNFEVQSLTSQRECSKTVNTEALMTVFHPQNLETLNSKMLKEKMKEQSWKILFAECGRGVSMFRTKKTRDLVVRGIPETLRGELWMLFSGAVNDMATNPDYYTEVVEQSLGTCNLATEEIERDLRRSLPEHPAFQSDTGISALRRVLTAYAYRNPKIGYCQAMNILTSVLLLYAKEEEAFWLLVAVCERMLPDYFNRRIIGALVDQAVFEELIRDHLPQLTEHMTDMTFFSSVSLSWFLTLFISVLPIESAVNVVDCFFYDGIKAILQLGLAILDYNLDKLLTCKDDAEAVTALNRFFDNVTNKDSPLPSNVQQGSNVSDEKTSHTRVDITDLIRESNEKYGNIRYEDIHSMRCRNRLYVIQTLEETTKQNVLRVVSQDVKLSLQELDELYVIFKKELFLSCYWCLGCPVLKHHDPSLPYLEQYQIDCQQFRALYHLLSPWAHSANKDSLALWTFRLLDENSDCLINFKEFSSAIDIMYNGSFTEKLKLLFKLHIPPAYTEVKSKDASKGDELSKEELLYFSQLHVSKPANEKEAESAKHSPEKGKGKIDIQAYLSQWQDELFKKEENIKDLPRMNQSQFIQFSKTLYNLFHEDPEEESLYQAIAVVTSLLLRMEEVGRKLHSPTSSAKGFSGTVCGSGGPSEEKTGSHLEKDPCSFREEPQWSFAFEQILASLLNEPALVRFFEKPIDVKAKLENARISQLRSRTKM
UniProt P15884, sequence (P15884 whole entry, looked up): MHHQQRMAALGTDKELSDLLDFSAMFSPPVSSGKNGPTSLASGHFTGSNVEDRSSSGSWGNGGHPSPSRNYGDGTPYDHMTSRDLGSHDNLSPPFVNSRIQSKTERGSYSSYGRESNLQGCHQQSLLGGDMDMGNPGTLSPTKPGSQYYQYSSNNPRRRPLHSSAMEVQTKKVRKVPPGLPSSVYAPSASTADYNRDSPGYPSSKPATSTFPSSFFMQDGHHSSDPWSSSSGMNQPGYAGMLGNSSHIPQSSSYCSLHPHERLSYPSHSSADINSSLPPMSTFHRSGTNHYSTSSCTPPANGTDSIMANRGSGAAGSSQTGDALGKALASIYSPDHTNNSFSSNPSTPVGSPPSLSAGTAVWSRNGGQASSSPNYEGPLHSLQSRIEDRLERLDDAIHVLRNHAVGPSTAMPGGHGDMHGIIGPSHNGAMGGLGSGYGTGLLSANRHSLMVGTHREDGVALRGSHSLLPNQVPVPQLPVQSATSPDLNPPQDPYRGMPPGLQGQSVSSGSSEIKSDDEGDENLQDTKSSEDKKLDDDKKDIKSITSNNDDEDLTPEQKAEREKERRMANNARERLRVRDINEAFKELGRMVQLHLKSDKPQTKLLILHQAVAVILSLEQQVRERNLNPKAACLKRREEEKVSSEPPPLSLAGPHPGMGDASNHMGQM
UniProt Q6P9G4, sequence (Q6P9G4 whole entry, looked up): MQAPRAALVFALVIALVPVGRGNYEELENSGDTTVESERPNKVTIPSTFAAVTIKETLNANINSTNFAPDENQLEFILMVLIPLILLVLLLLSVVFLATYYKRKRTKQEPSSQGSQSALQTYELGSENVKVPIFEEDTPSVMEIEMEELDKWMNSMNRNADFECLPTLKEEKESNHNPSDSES

Target	log2 fold change (erlotinib)	log2 fold change [1]	log2 fold change [2]	log2 fold change [3]	log2 fold change [4]	log2 fold change [5]	log2 fold change [6]	log2 fold change [7]	log2 fold change [8]	log2 fold change (IRAK-1-4 Inhibitor I)	log2 fold change (ibrutinib)	log2 fold change [9]	log2 fold change (ralimetinib)	log2 fold change [10]	log2 fold change [11]	log2 fold change [12]	log2 fold change [13]	log2 fold change [14]	log2 fold change [15]	log2 fold change [16]
TBC1D8B (UniProt Q0IIM8)	-0.023	-0.376	0.036	-0.041	0	0.01	0.01	0.017	0.063	0.001	0.044	-0.039	-0.049	-0.017	0.031	-0.072	0.006	0.016	-0.056	-0.051
TBC1D20 isoform 3 (UniProt Q96BZ9)	-0.073	0.142	-0.113	0.043	0.117	-0.038	-0.018	0.033	0.023	0.132	0.078	-0.016	0.001	-0.14	-0.082	–	0.05	-0.171	0.019	-0.005
TNIK (UniProt C9J338)	0.067	-0.048	0.067	-0.071	-0.064	–	-0.112	-0.101	0.064	–	0.041	-0.076	–	–	0.025	–	-0.042	0.16	–	-0.114
TRMT2A (UniProt Q8IZ69)	-0.042	-0.015	-0.007	0.012	-0.012	-0.012	-0.004	-0.005	0.002	-0.007	0.002	0.005	0.026	-0.005	0.001	0.012	-0.007	-0.03	0.035	0.008
UBL5 (UniProt Q9BZL1)	0	0.002	-0.02	0.011	-0.079	0	0.049	0.029	0.004	-0.062	0.052	–	-0.029	0.04	-0.003	-0.056	0.032	0.038	0.037	–
TTLL12 (UniProt V9GY16)	0.144	0.13	-0.193	-0.05	0.074	-0.061	-0.072	-0.167	0.128	0.229	-0.32	–	-0.339	-0.165	-0.333	–	–	0.031	-0.009	–
TXNRD2 isoform 3 (UniProt Q9NNW7)	0.024	–	0.035	–	–	0.14	–	–	–	-0.006	–	–	-0.018	-0.323	-0.303	–	–	–	0.079	–
TRIM3 (UniProt O75382)	0.129	0.2	-0.909 (active)	0.098	–	–	0.012	0	-0.265	–	–	-0.06	–	–	-0.09	–	–	–	–	0.048
UBAP2L (UniProt F8W726)	–	-0.074	–	0.048	–	–	0.168	–	–	–	–	0.275	–	–	–	–	–	-0.547 (active)	–	-0.025
TMEM132A isoform 2 (UniProt Q24JP5)	-0.031	–	-0.009	–	–	-0.064	–	0.042	0.068	0.101	–	0.676	0.065	-0.194	0.03	–	–	0.05	0.015	0.019
TMEM154 (UniProt Q6P9G4)	–	–	–	–	–	0.01	–	-0.096	0.108	0.019	–	–	-0.079	0.164	–	–	0.048	-0.052	0.172	–
U2AF1L5 (UniProt P0DN76)	-0.029	–	0.044	–	–	-0.066	–	0.109	-0.107	0.132	–	-0.047	-0.019	0.001	0.069	-0.008	-0.003	–	0.143	0.011
TCF3 (UniProt X6REB3)	–	-0.006	–	-0.208	–	–	-0.192	–	–	–	–	–	–	–	–	–	–	–	–	–
TCF4 (UniProt P15884)	–	–	–	–	–	0.005	–	0.234	-0.165	-0.152	–	-0.285	-0.069	0.005	–	0.007	-0.019	-0.056	0.003	-0.035
UBR4 isoform 4 (UniProt Q5T4S7)	0.121	-0.209	-0.073	-0.071	–	0.136	0.016	0.119	-0.094	0.097	–	0.131	-0.092	-0.201	0.111	–	0.331	–	-0.02	0.034
TUBGCP5 (UniProt Q96RT8)	–	0.001	–	-0.026	0.024	0.013	0.01	-0.003	-0.043	-0.034	0.036	0.363	0.038	0.026	–	0.009	0.001	-0.007	-0.049	-0.118
TPD52L2 isoform 3 (UniProt O43399)	0.008	–	-0.036	–	-0.028	-0.049	–	–	–	0.029	0.288	–	0.167	-0.038	0.017	-0.007	–	–	0.107	–
TASP1 (UniProt Q9H6P5)	-0.013	–	-0.017	–	-0.102	-0.022	–	-0.062	0.092	0.055	0.005	0.04	-0.073	-0.062	0.028	0.089	-0.114	0.009	-0.012	0.067
TGFBR1 isoform 2 (UniProt P36897)	0.042	–	-0.069	–	–	–	–	0.14	-0.102	–	–	–	–	–	-0.032	–	-0.043	–	–	–
TNIK isoform 5 (UniProt Q9UKE5)	–	–	–	–	0.008	0.134	–	–	–	-0.038	0.07	0.345	0.016	-0.026	–	–	-0.091	0.276	-0.004	-0.136
TFPI isoform 2 (UniProt P10646)	–	0.01	–	0.113	–	–	-0.171	–	–	–	–	–	–	–	–	–	–	-0.034	–	–
